According to PubChem BioAssay AID720519 (National Center for Advancing Translational Sciences (NCATS), 2013):
Records with an inconclusive call do not appear. The source made the active and inactive calls. The call rests on the fitted dose curve; in most records, active means well fitted activation curve with a large enough effect; inconclusive means small, poorly fitted or top-dose-only effect; inactive means flat fitted curve, though single readings scatter.

assay: qHTS for Inhibitors of Cell Surface uPA Generation: Confirmatory Assay for Cherry-picked Compounds; details: cell surface uPA activity generation, qHTS confirmation; series mostly up to 115 µM; inhibition: at the top concentration; further: 0% is about no effect
How it was run: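 RAW 264.7 cells at 4000/well, incubated overnight, then treated with compounds. After 24 h at 37 C, viability was read by ATPlite luminescence. An increase in signal indicates blocked uPA-dependent LF entry.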

inhibition, inactive:
NC(=O)c1ccccc1NC(=O)CC12CC3CC(CC(C3)C1)C2 -2.57%
COc1ccc(CN2CCNC(=O)C2CC(=O)NCC2CCOCC2)cc1C (stereo not drawn) -1.23%
O=C(CSc1ccc(Cl)cc1)N1CCCC1 -2.87%
CC(C)c1ccc(NC(=O)COc2ccc(S(=O)(=O)N3CCOCC3)cc2)cc1 -0.157%
CCOc1cc(S(=O)(=O)NC2CC(C)(C)NC(C)(C)C2)ccc1Cl -0.311%
CCc1ccccc1N(CC(=O)N1CCCC1)S(C)(=O)=O 0.0909%
COC(/C=C/Nc1ccc(Cl)cc1)=C(C#N)C#N -0.118%
CN(CCC#N)C(=S)Nc1ccc(Oc2ccccc2)cc1 -1.16%
COc1cc(F)ccc1S(=O)(=O)n1c(C)nc2ccccc21 5.83%
O=C(NCCc1ccccc1)C1CCC(=O)N(Cc2cccc(C(F)(F)F)c2)C1 (stereo not drawn) -2.36%
COc1cc(CN2CCNC(=O)C2CC(=O)NCCCC2CCCC2)cc(OC)c1 (stereo not drawn) -3.3%
CC1CC(C)(C)Nc2ccc(N=O)cc21 (stereo not drawn) -3.61%
COc1cc2cc(CN(CCN3CCOCC3)C(=O)Nc3ccc(F)cc3)c(=O)[nH]c2cc1OC -0.841%
Cc1ccc(C)c(NC(=O)CCN2CCN(c3ccccc3F)CC2)c1 -0.576%
Cc1ccc(C)c(S(=O)(=O)Nc2ccccc2C(=O)Nc2cc(C)on2)c1 -2.99%
Cc1cc(C)cc(NC(=O)Cc2ccc(NC3=NC4CS(=O)(=O)CC4S3)cc2)c1 (stereo not drawn) 0.308%
CCCS(=O)(=O)c1ccc(COC(=O)Cc2ccc([N+](=O)[O-])cc2)cc1 -2.02%
c1ccc(C2[C@H]3CN(Cc4cccnc4)[C@H](c4ccccc4)C34CC2(c2ccccc2)C4)cc1 (stereo partly drawn) 2.4%
